Outcome and AC50 data for 18 molecules are collected here from PubChem BioAssay (EPA / NIEHS).

Records with an inconclusive call do not appear. The source made the active and inactive calls. How the source made its calls, unless noted: active means hit-call score of the fitted dose curve at least 0.9, where 1 is the maximum; inactive means score below 0.9.

Assay [1] is described as follows: CCTE_Shafer_MEA_acute_burst_duration_mean: CCTE's Neural Acute Assay for Mean Burst Duration, Shafer Lab (AID 2284014).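 Further: hits are decreases in mean burst duration relative to DMSO controls.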 A digest of the protocol:
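Read-out is the per-well percent change in mean burst duration (first to last spike within a single-electrode burst) between 40-min recordings before and after compound. Cultures were primary rat cortical neurons on MEAs, dosed at 0.03-40 uM on DIV 13 or 15.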

Assay [2] can be described thus: CCTE_Shafer_MEA_acute_per_burst_spike_number_mean: CCTE's Neural Acute Assay for Average Number of Spikes Per Burst, Shafer Lab (AID 2284015).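 Further: hits are decreases in mean spikes per burst versus baseline.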 An outline of the steps:
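Rat primary cortical neurons on 48-well MEAs (DIV 13 or 15) were treated with 0.03-40 uM compound at 37 C. Mean spikes per burst over 40 min were recorded before and after exposure and expressed as percent change from baseline, relative to DMSO.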

Assay [3] in a line: CCTE_Shafer_MEA_acute_interburst_interval_mean: CCTE's Neural Acute Assay for Mean Interburst Interval, Shafer Lab (AID 2284016).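 Further: percent change of mean interburst interval versus each well's own pre-dose baseline; curves fitted for decrease in interburst interval relative to DMSO.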 An outline of the steps: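 Rat primary cortical neurons on 48-well MEAs at DIV 13 or 15 were exposed acutely to 0.03-40 uM. Spikes detected at 8x rms noise, 37 C. Mean interburst interval from 40 min recordings expressed as percent change from 40 min pre-treatment baseline.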

Assay [4] in a line: CCTE_Shafer_MEA_acute_burst_percentage_mean: CCTE's Neural Acute Assay for Percentage of Spikes in a Burst, Shafer Lab (AID 2284017).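 On AC50: curve fitted for loss of signal so potency reflects decreased burst percentage.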 A digest of the protocol:
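Primary rat cortical neurons on 48-well MEA plates, treated on DIV 13 or 15 at 0.03-40 uM. Spikes detected at 8x rms noise at 37C; percent change from 40-min baseline to 40-min post-dose recording, fitted versus DMSO.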

Assay [5] in a line: CCTE_Shafer_MEA_acute_burst_percentage_std: CCTE's Neural Acute Assay for Standard Deviation of Burst Percentage, Shafer Lab (AID 2284018).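 Further: fitted in the negative direction so actives lower burst percentage SD.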 A digest of the protocol:
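Value is percent change from baseline in the across-electrode SD of spikes-in-bursts percentage, wells with >/= 10 active electrodes. Acute 40-min exposure to 0.03-40 uM on DIV 13 or 15 rat cortical cultures, recorded at 37 C after 40-min baseline.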

Assay [6] is described as follows: CCTE_Shafer_MEA_acute_per_network_burst_spike_number_mean: CCTE's Neural Acute Assay for Average Number of Spikes in a Network Burst, Shafer Lab (AID 2284019).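 On AC50: curve fitted for loss of signal so actives reduce spikes per network burst.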 An outline of the steps: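 Read-out is mean spike count per network burst, taken as percent change between a 40-min pre-exposure and a 40-min post-exposure recording per well. Rat primary cortical neurons on MEAs at 37 C, DIV 13 or 15; compounds at 0.03-40 uM.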

Assay [7] is described as follows: CCTE_Shafer_MEA_acute_per_network_burst_spike_number_std: CCTE's Neural Acute Assay for Standard Deviation of Number of Spikes in a Network Burst, Shafer Lab (AID 2284020).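 Further: fitted for decrease in spike-number SD versus DMSO so actives lower it.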 An outline of the steps: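 Spontaneous network activity of primary rat cortical neurons is recorded extracellularly before and after a 40-min compound exposure (0.03-40 uM) at 37 C. The endpoint is the well's percent change in burst spike-number SD.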

A short description of assay [8]: CCTE_Shafer_MEA_acute_per_network_burst_electrodes_number_mean: CCTE's Neural Acute Assay for Mean Number of Electrodes in a Network Burst, Shafer Lab (AID 2284021).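 Further: curves fitted for decreases only so hits reduce electrodes per burst.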 A digest of the protocol:
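Readout: % change in mean electrodes active per network burst, post- vs pre-treatment, each well. Spikes detected at 8x rms noise after 300-5000 Hz band-pass; rat cortical cultures, DIV 13/15, compounds 0.03-40 uM, DMSO baseline.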

A short description of assay [9]: CCTE_Shafer_MEA_acute_network_burst_percentage: CCTE's Neural Acute Assay for Percentage of Network Bursts, Shafer Lab (AID 2284022).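 Further: curves fitted for loss so actives lower network burst percentage.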 An outline of the steps: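 Rat cortical cultures, DIV 13/15; 20 min equilibration, 40 min baseline, compound 0.03-40 uM, 40 min recording, 37 C. Spikes: 300-5000 Hz band-pass, threshold 8x rms noise. Readout: % change in network-burst spike fraction; loss direction vs DMSO.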

Assay [10] is described as follows: CCTE_Shafer_MEA_acute_cross_correlation_area: CCTE's Neural Acute Assay for Area of Cross Correlation, Shafer Lab (AID 2284024).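 Further: area under pooled inter-electrode spike cross-correlation near zero lag as percent change from own baseline; curves fitted for loss of cross-correlation area so actives lower synchrony.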 An outline of the steps:
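Rat cortical cultures, DIV 13/15, MEA; spikes detected at 8x rms noise (300-5000 Hz band-pass). Compound 0.03-40 uM, ≥3 wells each. Readout: % change in pooled inter-electrode cross-correlation area vs own baseline; DMSO negative control.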

Assay [11] in a line: CCTE_Shafer_MEA_acute_cross_correlation_HWHM: CCTE's Neural Acute Assay for Cross Correlation at Half Width at Half Maximum, Shafer Lab (AID 2284026).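 Further: percent change per well from pre-dose baseline in spike cross-correlogram half width; hits are a decrease in cross-correlogram half width relative to DMSO.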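 On Outcome: spontaneous network firing of rat primary cortical neurons on multiwell microelectrode arrays.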 An outline of the steps:
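Read-out: half width at half maximum of action-potential cross-correlogram, percent change versus pre-treatment baseline, fitted in loss direction against DMSO. Rat cortical cultures, DIV 13 or 15, dosed 0.03-40 uM, 40-min recordings at 37 C.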

A short description of assay [12]: CCTE_Shafer_MEA_acute_synchrony_index: CCTE's Neural Acute Assay for Synchrony, Shafer Lab (AID 2284027).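 Further: network synchrony index of spontaneous spiking in primary rat cortical neurons on MEAs; fitted for loss of signal so actives lower synchrony relative to DMSO.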 An outline of the steps: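 Primary rat cortical neurons on 16-electrode MEA wells were recorded 40 min at baseline (DIV 13 or 15) and 40 min after compound (0.03-40 uM) at 37 C. Synchrony index (0-1) expressed as percent change from baseline, versus DMSO.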

Assay [13] concerns the target Estrogen receptor (Homo sapiens) (UniProt P03372). The experiment in a line: CCTE_Deisenroth_AIME_384WELL_LUC_Active: CCTE's 384-well Estrogen Receptor Transactivation Assay with AIME metabolic competence (ERTA luciferase; metabolism positive), Deisenroth Lab (AID 2284030; active means hit-call score of the fitted dose curve at least 0.9, where 1 is the maximum). An outline of the steps: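 Readout: bioluminescent luciferase induction in VM7Luc4E2 cells 24 hour after receiving medium from a 2 h rat hepatic S9 (induced, alginate microsphere) metabolism step. Concentrations 0.002 - 200 uM; activity scaled to 17beta-estradiol positive control.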

Assay [14] has the same target. The experiment in a line: CCTE_Deisenroth_AIME_384WELL_LUC_Inactive: CCTE's 384-well Estrogen Receptor Transactivation Assay without AIME metabolic competence (ERTA luciferase; metabolism negative), Deisenroth Lab (AID 2284038; active means hit-call score of the fitted dose curve at least 0.9, where 1 is the maximum;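 further: VM7Luc4E2 breast cells given medium preincubated 2 h with S9-free microspheres; hits raise estrogen receptor luciferase signal so potencies reflect agonists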). A digest of the protocol: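 Chemicals (10-point series, 0.002 - 200 uM) were incubated 2 hours with alginate-water microsphere lids lacking S9, then the conditioned medium was transferred to VM7Luc4E2 breast cells for 24 hour. Luciferase induction was read by bioluminescence, fitted upward relative to 17beta-estradiol.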

Assay [15] can be described thus: CCTE_Deisenroth_AIME_384WELL_CTox_Active: Cytotoxicity Assessment (CTOX) in CCTE's 384-well Estrogen Receptor Transactivation Assay with AIME metabolic competence (metabolism positive), Deisenroth Lab (AID 2284037; active means hit-call score of the fitted dose curve at least 0.9, where 1 is the maximum;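 further: chemicals first conditioned 2 h by alginate-bound induced rat liver S9 before cells; activity means signal loss indicating cell death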). A digest of the protocol:
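Cytotoxicity in VM7Luc4E2 breast cells, 24 hour, measured as protease-substrate fluorescence loss, after 2-hour metabolic conditioning with induced rat hepatic S9 in alginate microspheres. Concentrations 0.002 - 200 uM, 10 points, bidirectional fitting.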

Assay [16] in a line: CCTE_Deisenroth_AIME_384WELL_CTox_Inactive: Cytotoxicity Assessment (CTOX) in CCTE's 384-well Estrogen Receptor Transactivation Assay without AIME metabolic competence (metabolism negative), Deisenroth Lab (AID 2284039; active means hit-call score of the fitted dose curve at least 0.9, where 1 is the maximum;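 further: cell viability via live-cell protease substrate cleaved to fluorescent probe; cells exposed 24 h to medium preincubated 2 h with alginate-water beads without S9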). A digest of the protocol: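 VM7Luc4E2 cells, metabolism-negative arm: test chemicals (0.002–200 uM, 10 points) pre-incubated 2 h with alginate-water microspheres, then medium transferred to cells for 24 h. Viability read as protease-substrate cleavage to fluorescent probe; loss-of-signal, bidirectional fitting.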

Usually AC50 stands for the concentration at which the activity in the assay is half-maximal.

Chain of Estrogen receptor (Homo sapiens) (P03372 whole entry, looked up): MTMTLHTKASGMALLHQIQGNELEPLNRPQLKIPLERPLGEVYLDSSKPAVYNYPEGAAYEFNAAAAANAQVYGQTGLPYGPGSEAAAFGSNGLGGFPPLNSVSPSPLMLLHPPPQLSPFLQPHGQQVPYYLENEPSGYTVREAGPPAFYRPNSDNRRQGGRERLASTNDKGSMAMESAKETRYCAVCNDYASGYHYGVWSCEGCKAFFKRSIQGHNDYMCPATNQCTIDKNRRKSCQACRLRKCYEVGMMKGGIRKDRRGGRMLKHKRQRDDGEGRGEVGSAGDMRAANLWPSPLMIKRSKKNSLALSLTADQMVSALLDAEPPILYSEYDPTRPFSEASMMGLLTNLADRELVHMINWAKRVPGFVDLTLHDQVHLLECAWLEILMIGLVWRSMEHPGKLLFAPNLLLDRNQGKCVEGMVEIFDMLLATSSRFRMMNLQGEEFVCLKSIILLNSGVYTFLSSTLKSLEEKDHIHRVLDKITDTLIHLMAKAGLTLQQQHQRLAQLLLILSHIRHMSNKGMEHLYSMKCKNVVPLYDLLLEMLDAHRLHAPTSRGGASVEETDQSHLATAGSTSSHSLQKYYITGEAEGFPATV

For `CCCCC(CC)C(=O)OCCOCCOCCOC(=O)C(CC)CCCC` (stereo not drawn), the call in assay [1], in assay [2], in assay [3], in assay [4], in [5] and in assay [6] was inactive. Further, the call in assay [7], in assay [8], in [9], in assay [10], in [11] and in assay [12] was inactive. In addition, the outcome in assay [13] and in [14] was inactive.

Turning to `c1ccc2c(c1)-c1cccc3c1c-2cc1ccccc13`, the call in [13], in assay [15] and in [14] was inactive. Also, the half-maximal activity concentration (AC50) in assay [16] was 19.8 µM (active).

Turning to `c1ccc2cc3ccccc3cc2c1`, the molecule was called inactive in assay [1], in [2], in assay [3], in assay [4], in assay [5] and in assay [6]. The call in assay [7], in assay [8], in [11] and in [12] was inactive. The values for the AC50 in assay [9] and in assay [10] were 0.003 µM (active) and 0.00687 µM (active), respectively.

Regarding `CCOc1ccc2[nH]cc(C(=O)NCc3ccccc3)c(=O)c2n1`, the result in assay [13] and in [14] was inactive.

As for `OCc1ccccc1`, the result in [1], in assay [2], in [3], in assay [4], in assay [5] and in [6] was inactive. The outcome in [7], in [8], in assay [9], in [10], in assay [11] and in [12] was inactive. The call in assay [13], in assay [15], in assay [14] and in [16] was inactive.

In the case of `CCCCOC(=O)c1ccccc1`, the molecule was classed as inactive in assay [13], in [15], in assay [14] and in [16].

As to `COCc1nnc(-c2ccc[n+]([O-])c2)n1-c1c(Cl)c(Cl)cc2[nH]c(=O)c(=O)[nH]c12`, the result in assay [1], in assay [5], in assay [8] and in [10] was inactive. For the same molecule, the AC50 in [2] was 8.06 µM (active); in [3], 30 µM (active); in assay [4], 17.2 µM (active); in assay [6] it was 4.76 µM (active); in [7], 10.9 µM (active); in assay [9], 29.2 µM (active). Also, the half-maximal activity concentration (AC50) was 8.51 µM (active) in [11] and 14.7 µM (active) in assay [12].

On to `c1ccc2ncccc2c1`, for which the molecule was called inactive in [13] and in assay [14].

For `CC(C)C(=O)Nc1ccc([N+](=O)[O-])c(C(F)(F)F)c1`, the call in [1], in assay [5], in [6], in assay [8], in assay [10] and in assay [12] was inactive. Also, the AC50 in assay [2] was 4.66 µM (active); in assay [3], 30.8 µM (active); in assay [4] it was 6.55 µM (active); in [7], 5.47 µM (active); in assay [9] it was 34.4 µM (active); in [11], 5.73 µM (active).

Consider `CC[C@H](C)C(=O)O[C@H]1C[C@H](O)C=C2C=C[C@H](C)[C@H](CC[C@@H](O)C[C@@H](O)CC(=O)O)[C@H]21`, for which the molecule was classed as inactive in assay [1], in assay [2], in assay [3], in assay [4], in assay [5] and in [6]. Moreover, the outcome in assay [7], in [8], in assay [9], in [10], in [11] and in [12] was inactive.

With `C=CCc1cc(S(=O)(=O)c2ccc(O)c(CC=C)c2)ccc1O`, the outcome in [1], in [2], in assay [3], in assay [4], in [5] and in [6] was inactive. Moreover, the result in [7], in assay [8], in assay [9], in assay [10], in assay [11] and in assay [12] was inactive. In addition, in assay [16], the result was inactive. Also, the half-maximal activity concentration (AC50) in [15] is 169 µM (active).

`CCn1nc(C)c2c1C(=O)NCC(c1ccc(O)cc1)=N2`: the outcome in assay [13] and in [14] was inactive.

With `CC(C)CCCCCCOC(=O)C1CCCCC1C(=O)OCCCCCCC(C)C` (stereo not drawn), the call in [13], in [15] and in assay [14] was inactive.

For `O=S(=O)(O)c1ccc(N=Nc2c(O)ccc3cc(S(=O)(=O)O)ccc23)cc1`, the outcome in assay [1], in [2], in assay [3], in [4], in [5] and in assay [6] was inactive. Moreover, the call in assay [7], in [8], in assay [9], in assay [10], in assay [11] and in assay [12] was inactive.

Take `OCC(CO)(CO)CO`: the result in assay [13], in assay [14] and in assay [16] was inactive.

On to `CC(C)c1nnc2ccc(-c3ocnc3-c3cc(F)ccc3F)cn12`, for which the result in [13] and in [14] was inactive.

Take `COc1cc(C(C)C)c2c(c1)S(=O)(=O)N(COc1cc(=O)n3cccc(OCCN4CCCCC4)c3n1)C2=O`: the AC50 in assay [1] was 5 µM (active); in assay [5] it was 7.87 µM (active); in assay [7] it was 1.03 µM (active); in assay [11], 7.59 µM (active); in assay [12], 7.39 µM (active). The call in [2], in assay [3], in assay [4], in assay [6], in [8] and in assay [9] was inactive. Besides, the result in assay [10] was inactive.

In the case of `c1ccc(C(O[C@@H]2CCCN(CCc3ccc4c(c3)OCO4)C2)c2ccccc2)cc1`, the molecule was classed as inactive in assay [1], in assay [2], in [4], in [5], in [7] and in assay [8]. Moreover, the outcome in [9], in assay [10], in assay [11], in assay [12], in assay [15] and in [14] was inactive. The concentration at half-maximal activity (AC50) in assay [3] is 4.15 µM (active); in assay [6], 4.49 µM (active); in assay [13], 29.1 µM (active).
